Data from the supplement of paper PMC6555819.

Key:
Test in all cases: PBM binding z-score (relative to random genomic background probes); higher = stronger binding; sequences stand for … in GC…GCGATTGACAGCGTAGAATGAAGG
[1] = tested on: FXR:RXRa (NR concentration 270 nM, RXRa partner concentration 90 nM)
Outline: (§1)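 Binding buffer was PBS pH 7.4 with 2% milk, 0.02% Triton X-100, 1 mM DTT, 0.2 mg/mL BSA and 0.4 mg/ml salmon testes DNA. In it, ligand-free nuclear receptor dimers were incubated 1 h on custom Agilent 4×180K protein-binding microarrays carrying double-stranded probes. Antibodies against each partner (one per run) detected binding, and z-scores were calculated against random background probes after regression normalization of scanned fluorescence.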

[2] = tested on: LXRa:RXRa (NR concentration 270 nM, RXRa partner concentration 90 nM)
Outline: as §1

[3] = tested on: LXRa homodimer (NR concentration 270 nM)
Outline: as §1

[4] = tested on: LXRb:RXRa (NR concentration 270 nM, RXRa partner concentration 90 nM)
Outline: as §1

[5] = tested on: LXRb homodimer (NR concentration 270 nM)
Outline: as §1

[6] = tested on: PPARa:RXRa (NR concentration 270 nM, RXRa partner concentration 90 nM)
Outline: as §1

[7] = tested on: PPARg:RXRa (NR concentration 180 nM, RXRa partner concentration 90 nM)
Outline: as §1

[8] = tested on: PPARg:RXRa 270nM:90nM, anti-RXR (NR concentration 270 nM, RXRa partner concentration 90 nM)
Outline: as §1

[9] = tested on: PPARg:RXRa 30nM:10nM, anti-RXR (NR concentration 30 nM, RXRa partner concentration 10 nM)
Outline: as §1

[10] = tested on: PPARg:RXRa 90nM:30nM, anti-RXR (NR concentration 90 nM, RXRa partner concentration 30 nM)
Outline: as §1

[11] = tested on: PPARg:RXRa DBDmut IVT, anti-RXR (DBD mutation: RXRa K156A/R161A, NR concentration 270 nM, RXRa partner concentration 90 nM)
Outline: as §1

[12] = tested on: PPARg:RXRa IVT, anti-PPARg (NR concentration 270 nM, RXRa partner concentration 90 nM)
Outline: as §1

[13] = tested on: PPARg DBDmut:RXRa IVT, anti-PPARg (DBD mutation: PPARg1 K132A/R137A, NR concentration 270 nM, RXRa partner concentration 90 nM)
Outline: as §1

[14] = tested on: PPARg DBDmut IVT, anti-PPARg (DBD mutation: PPARg1 K132A/R137A, NR concentration 270 nM)
Outline: as §1

[15] = tested on: PPARg homodimer (NR concentration 180 nM)
Outline: as §1

[16] = tested on: PXR:RXRa (NR concentration 270 nM, RXRa partner concentration 90 nM)
Outline: as §1

[17] = tested on: PXR homodimer (NR concentration 270 nM)
Outline: as §1

[18] = tested on: RARa:RXR (NR concentration 270 nM, RXRa partner concentration 90 nM)
Outline: as §1

[19] = tested on: RARa homodimer (NR concentration 270 nM)
Outline: as §1

[20] = tested on: RARb:RXRa (NR concentration 270 nM, RXRa partner concentration 90 nM)
Outline: as §1

Sequence | PBM binding z-score [1] | PBM binding z-score [2] | PBM binding z-score [3] | PBM binding z-score [4] | PBM binding z-score [5] | PBM binding z-score [6] | PBM binding z-score [7] | PBM binding z-score [8] | PBM binding z-score [9] | PBM binding z-score [10] | PBM binding z-score [11] | PBM binding z-score [12] | PBM binding z-score [13] | PBM binding z-score [14] | PBM binding z-score [15] | PBM binding z-score [16] | PBM binding z-score [17] | PBM binding z-score [18] | PBM binding z-score [19] | PBM binding z-score [20]
AGAATGAGGTTCTTAAGATCAGGGAATTGCGGTC | -0.335 | -0.575 | -0.571 | -0.551 | -0.54 | -0.0387 | 0.197 | -0.0485 | -0.306 | 0.0331 | 0.324 | 0.283 | 0.378 | -0.225 | -0.0988 | -0.118 | -0.179 | -0.0748 | -0.832 | 0.0675
GCAGACAGGTGAAACACAGGTAACTCAGGGTGGC | 0.0737 | 0.312 | -0.336 | -0.415 | -0.7 | 0.874 | 0.952 | 0.125 | -0.424 | -0.0605 | 0.926 | 0.641 | -0.0327 | -0.651 | -0.0531 | -0.0674 | -0.462 | 0.56 | -0.402 | 0.685
CCTAGTTGGTCAGGGTCACACACGCTATAGGTAC | 3.57 | 3.05 | 0.771 | 3.33 | 0.27 | 4.17 | 3.28 | 3.51 | 1.5 | 2.6 | 1.32 | 2.77 | 0.391 | 0.0582 | 2.15 | 3.91 | 1.38 | 4.76 | 1.57 | 3.43
TCTCGGAGGACACGAAGGTCAGACCTTTCCAGAG | 1.6 | 1.26 | 0.373 | 1.41 | -0.66 | 2.19 | 0.782 | 1.53 | 2.38 | 2.04 | 1.65 | 0.996 | -0.713 | -0.138 | 1.39 | 2.12 | 0.898 | 2.4 | 0.387 | 3.59
ATCTCTAGGTCACAAGTTCAGTGAAAGAGAGGAC | 3.91 | 4.68 | 3.14 | 3.08 | 2.24 | 4.35 | 6.67 | 5.95 | 3.16 | 5.39 | 6.82 | 6.99 | 2.94 | 2.5 | 2.82 | 3.7 | 2.65 | 3.86 | 1.69 | 4.5
CCGAGCAGGCCAATCTGGGTCACTCAAGGCTTGA | 1.11 | 1.16 | -0.65 | 0.371 | -1.25 | 2.65 | 2.05 | 2.12 | -0.249 | 1.21 | 3.97 | 4.58 | -1.06 | -1.1 | 0.368 | 0.937 | -0.646 | 1.17 | -1.1 | 1.77
GCTCGGAGGACAAGGTCAGAGCTTTGTCCGTAGA | 1.71 | 2.02 | -0.543 | 1.29 | -0.667 | 2.5 | 0.957 | 1.67 | -0.521 | 0.794 | -0.433 | 0.861 | -1.56 | -1.45 | 0.708 | 1.55 | -0.264 | 2.24 | -0.542 | 3.52
GCTCGGAGGTCAAGGTCAGAGCTTTGTCCGTAGA | 7.3 | 5.97 | 1.81 | 4.82 | 1.33 | 5.76 | 6.41 | 6.35 | 2.69 | 5.23 | 3.94 | 4.68 | -0.342 | -0.512 | 4.12 | 5.61 | 1.32 | 6.17 | 2.29 | 5.37
ATCTCTAGGTAACACGTTCAGTGAAAGAGAGGAC | 0.359 | 0.232 | 0.454 | 0.113 | 0.898 | 0.511 | 0.99 | 1.06 | 0.213 | 0.803 | 3.45 | 3.05 | 1.75 | 1.04 | 0.135 | 0.0713 | 0.206 | 0.208 | 0.489 | 0.552
GATACAGGGTCAAGGCAAGAGTACGCGTATTGAT | 6.93 | 4.47 | 0.251 | 3.95 | 0.189 | 6.03 | 6.09 | 5.4 | 2.18 | 4.16 | 2.89 | 4.14 | 1.59 | 0.74 | 2.69 | 3.78 | 0.428 | 4.61 | 1.12 | 4.62
CAAACTAGGTCAAGAGGTCAAATTCCGCTTCCCG | 7.41 | 6.59 | 7.45 | 6.01 | 2.95 | 6.83 | 9.67 | 8.42 | 7.02 | 8.9 | 7.98 | 8.45 | 2.67 | 2.22 | 6.39 | 6.47 | 2.4 | 7.61 | 2.96 | 5.63
CTCGAAAGGTCTGTTGAGGTGAGTATACGGATAA | 0.57 | -0.177 | -0.581 | -0.275 | -0.339 | 0.697 | -0.00878 | 0.182 | -0.0313 | 0.242 | -0.464 | 0.358 | 0.678 | 0.237 | 0.0956 | 0.48 | -0.39 | 1.61 | -0.325 | 1.47
CCTCGGAGGACAACAGGAGGTCAGCGCTGCCAGA | 1.63 | 2.48 | 1.84 | 1.66 | -0.537 | 2.37 | 0.445 | 0.734 | -0.791 | 0.307 | 0.165 | 0.649 | -1.42 | -1.72 | 2.38 | 2.56 | 0.451 | 2.71 | 0.815 | 3.27
TCGAGTAGGTTAGGGGTATTCAGAATGGCGTCGA | 0.347 | 0.298 | -0.105 | 1.01 | -0.0483 | 1.66 | 2.37 | 3.55 | 2.28 | 2.99 | 2.5 | 2.26 | 0.429 | 0.6 | 0.948 | 0.383 | 0.362 | 0.00419 | 0.176 | 0.589
